From PubChem
Shown are actives, neighbours in structure and some others; about 1.9% of the full set was active somewhere.
sEH activator: soluble epoxide hydrolase activators, primary screen, biochemical, human sEH; Bifunctional epoxide hydrolase 2 (Homo sapiens), P34913; purified human sEH enzymatic activity, activator screen; activation, % at 2 µM; 91,000 tested, 0.04% active; AID 717, 2007; in the data active = activation above about 37%
Target sequence (P34913 whole entry, looked up): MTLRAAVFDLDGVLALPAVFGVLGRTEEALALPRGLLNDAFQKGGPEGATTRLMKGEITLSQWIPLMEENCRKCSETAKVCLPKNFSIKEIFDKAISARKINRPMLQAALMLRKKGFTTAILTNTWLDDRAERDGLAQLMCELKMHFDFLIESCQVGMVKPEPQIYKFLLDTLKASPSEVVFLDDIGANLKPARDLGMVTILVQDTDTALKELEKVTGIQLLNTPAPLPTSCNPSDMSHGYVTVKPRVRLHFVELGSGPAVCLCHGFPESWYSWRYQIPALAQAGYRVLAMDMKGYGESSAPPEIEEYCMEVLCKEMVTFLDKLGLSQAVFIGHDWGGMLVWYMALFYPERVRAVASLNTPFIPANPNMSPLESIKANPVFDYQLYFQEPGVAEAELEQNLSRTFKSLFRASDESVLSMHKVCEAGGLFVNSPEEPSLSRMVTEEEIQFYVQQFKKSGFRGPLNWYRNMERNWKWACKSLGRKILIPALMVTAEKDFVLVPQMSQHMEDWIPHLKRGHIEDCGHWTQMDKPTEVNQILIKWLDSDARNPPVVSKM
Measles CPE: compounds protecting cells from measles virus cytopathic effect, primary screen, measles RdRp inhibitor project, single point, MLSMR library, absorbance | Measles virus-infected cells, CPE protection | protection (pct of control), % at 4 µM | 140,000 tested, 1.5% active | AID 841, 2007; in the data active = protection mostly above about 24%, no sharp cut-off; inactive = mostly below about 26%
cytoskel mod: modifiers of F-actin cytoskeleton organization, primary screen, imaging, HUVEC, phalloidin staining, high-content imaging; 91,000 tested, 0.18% active; HUVEC TNFa F-actin phalloidin imaging; inhibition, % at 2 µM; AID 836, 2007;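 active = inhibition above the batch mean plus 3 SD and confirmed as a hit by visual image inspection, cut at about 30% in these data, passing the limit was not always enough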
Calb biofilm kill: clotrimazole potentiators killing Candida biofilms, primary screen, with clotrimazole, Alamar Blue | inhibition, % at 6 µM | C. albicans biofilm + clotrimazole | 85,000 tested, 0.14% active | AID 834, 2007;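 active = inhibition above 20%; inactive = inhibition below 20%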;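 also: preformed 24 hr biofilms exposed to compound for 48 hr; 0% = biofilm without compound and 100% = blank killed by clotrimazole plus chlorhexidine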
sEH inhibitor: soluble epoxide hydrolase inhibitors, primary screen, biochemical, human sEH; Bifunctional epoxide hydrolase 2 (Homo sapiens), P34913; recombinant human sEH enzymatic activity assay; inhibition, % at 2 µM; 91,000 tested, 0.34% active; AID 707, 2007; in the data active = inhibition above about 80%
Starred values were filed as active, the others as inactive; · = no result shown.

SMILES	sEH activator	Measles CPE	cytoskel mod	Calb biofilm kill	sEH inhibitor
Cc1cc(C)n(CCCNCC(O)c2ccccc2)n1 (stereo unspecified)	-5.5	7.8	-31.8	8.2	4.8
Cc1ccc2[nH]c(=O)c(CN(CC3CCCO3)C(=S)Nc3ccccc3)cc2c1 (stereo unspecified)	·	3.2	·	·	·
O=C(c1ccco1)n1nc(-c2ccc(Cl)cc2)nc1NCc1ccco1	5.9	1.7	-13.3	9.1	-7.9
COc1ccc(Cl)cc1CSc1n[nH]c(C)n1	-8.2	27.0*	12.2	6.2	7.7
COc1cccc(CNC(=O)Nc2cccs2)c1	-22.8	44.4*	17.8	-4.8	25.5
O=C(Nc1ccc2c(c1)nc1n2CCN(Cc2ccccc2)C1)NC1CCCCC1	-90.9	17.5	-1.6	3.5	90.9*
Cc1cc2cc(C#N)c(N3CCN(S(C)(=O)=O)CC3)nc2cc1C	·	5.5	·	·	·
Cc1nc(=O)cc(-c2ccccc2)n1-c1ccccc1	-2.5	36.3*	-6.8	4.7	3.9
Cc1nc(NC(=O)/C=C/c2ccccc2)n[nH]1	·	8.9	·	·	·
N#CC1=C(N)Nc2ncnn2C1c1ccc(F)cc1 (stereo unspecified)	·	8.9	·	·	·
COc1ccc(-n2nc(C(=O)NCC(=O)NCc3ccco3)c3ccccc3c2=O)c(OC)c1	-0.9	9.0	-1.9	-2.1	1.4
Cc1ccc2c(c1)N(C(=O)CCC(=O)O)CCO2	·	27.8*	·	·	·
CCOC(=O)C1=C(C)NC2=C(C(=O)C(C(=O)OCC)C(c3ccco3)C2)C1c1ccccn1 (stereo unspecified)	13.1	49.6*	16.2	3.6	-10.2
Cc1cc(C)cc(NC(=O)CSc2ccc(-c3cccs3)nn2)c1	·	40.8*	·	·	·
COc1ccc2occ(C(C)=O)c2c1	2.8	8.2	-10.7	5.8	0.4
CCCNC(=O)CSc1nnc(-c2ccccc2Br)n1-c1cccc(C(F)(F)F)c1	·	5.1	·	·	·
Cc1ccc(S(=O)(=O)N2CCC(C(=O)Nc3ccccc3N3CCCCC3)CC2)cc1	2.0	34.0*	-0.5	·	-3.0
CCCCCC(=O)N/N=C/c1cccs1	-7.4	6.9	1.6	·	11.2
COc1cccc(C(c2sc3ncnn3c2O)N2CCN(C(=O)c3ccco3)CC2)c1 (stereo unspecified)	-6.8	3.6	-4.7	2.0	10.1
O=C(Nc1cccnc1)c1ccccc1O	-10.0	8.5	8.7	6.6	11.7
C/C(=N\NC(=O)CSCc1ccccc1Br)c1cccc([N+](=O)[O-])c1	·	9.4	·	·	·
Cc1nn(-c2ccccc2)c2sc(-c3n[nH]c(=S)o3)cc12	·	0.3	·	·	·
O=C(CN(Cc1ccco1)S(=O)(=O)c1ccccc1)N/N=C/c1cccc(O)c1	-9.8	5.1	-13.6	·	11.7
Cc1ccc(NC(=O)c2ccc(CSc3nnc(-c4ccncc4)n3C)cc2)c(C)c1	0.3	99.9*	7.8	·	-1.5
CC(C)n1c(SCC(=O)Nc2ccccc2)nc2c1c(=O)n(C)c(=O)n2C	7.3	30.0	2.6	5.8	-4.7
SMILES	sEH activator	Measles CPE	cytoskel mod	Calb biofilm kill	sEH inhibitor
CSc1cccc(NC(=O)CN(c2cccc(C)c2)S(C)(=O)=O)c1	-4.2	13.8	6.2	-2.0	6.2
Cn1ncc2c(Nc3ccc(-c4ccccc4)cc3)ncnc21	·	75.4*	·	·	·
COc1ccc(N2CCC(CNC(=O)Nc3cccc(OC)c3)C2)cc1 (stereo unspecified)	-85.8	34.5	-19.6	4.2	85.8*
COc1ccccc1C1CN(c2ccc(F)cc2F)N=C1c1cccs1 (stereo unspecified)	37.6*	17.5	-3.9	5.9	-34.8
CN(CCOc1ccc(-c2ccn(S(=O)(=O)c3cccc4ccccc34)n2)cc1)c1ccccn1	-6.2	44.4*	19.5	·	8.3
CC(C)Cc1c(O)nc(SCCN2CCOCC2)[nH]c1=O	13.3	72.3*	7.2	5.8	-14.6
Cc1sc(N/N=C/c2cccs2)nc1-c1ccccc1	·	22.5	·	·	·
O=C(CSc1nnc2ccccn12)Nc1cccc(S(=O)(=O)N2CCOCC2)c1	·	15.7	·	·	·
CC1CC(C)CN(S(=O)(=O)c2ccc(F)c(C(=O)Nc3ccc(Cl)cc3F)c2)C1 (stereo unspecified)	-9.4	27.1	5.8	46.2*	12.1
O=C(N/N=C/c1c[nH]c2ccccc12)c1ccncc1	·	24.5	·	·	·
Cc1ccc(OCC(=O)N/N=C/c2ccco2)cc1	-9.9	15.6	-9.0	3.5	7.3
COC(=O)[C@@]1(Cc2ccc(OC)cc2)[C@H]2c3cc(C(=O)N4CCCC4)n(CCn4cc([N+](=O)[O-])nc4C)c3C[C@H]2CN1C(=O)c1ccccc1	·	5.8	·	·	·
Cc1cc(C(C)(C)C)cc(S(=O)(=O)Nc2ccc(O)c(C(=O)O)c2)c1C	-25.8	36.0*	-0.2	2.1	27.2
COC(=O)c1cnn(-c2cc(Oc3cccc(C)c3)ncn2)c1N	-1.7	16.1	0.1	·	0.9
CN(C)S(=O)(=O)c1ccc(N2CCCC2)c(C(=O)Nc2nc(-c3ccc(F)c(F)c3)cs2)c1	·	6.5	·	·	·
COc1ccc(C/C(C)=N/NC(=S)Nc2ccccc2)cc1	·	12.2	·	·	·
CC(C)Cc1cc(C(=O)O)n[nH]1	17.5	18.7*	-27.1	1.7	-17.7
[O-][N+]1=C(c2cccs2)CN(O)C1	12.8	34.3*	-5.0	2.6	-13.8
Cc1cc(C)cc(NC(=O)CSc2nnc(CNC(=O)c3cccs3)o2)c1	3.5	1.9	-7.4	-6.7	-1.5
Cc1cccc(NC(=O)C2C3C=CC(C4CC34)C2C(=O)O)c1 (stereo unspecified)	-2.8	48.5*	10.7	7.9	2.1
CCC1CCCCN1C(=O)Cn1c(=O)n(CCC(=O)NCc2ccco2)c(=O)c2sccc21 (stereo unspecified)	3.5	3.8	-8.3	3.5	-5.3
Cc1ccccc1-c1nc(CN2CCC(C(=O)NCCC3=CCCCC3)CC2)c(C)o1	-93.2	·	40.7	-6.1	93.4*
Cc1cc(SCC(=O)c2cccs2)n2nc(C)c(-c3ccccc3)c2n1	·	59.6*	·	·	·
O=C1c2ccccc2NC(c2ccccc2)N1Cc1ccco1 (stereo unspecified)	·	3.9	·	36.8*	·
Cc1ccc(-n2c([O-])nc(-[n+]3ccccc3)c2C=O)cc1	4.5	11.8	37.0*	·	-1.5
SMILES	sEH activator	Measles CPE	cytoskel mod	Calb biofilm kill	sEH inhibitor
O=C1CC(c2ccccc2)n2nc(N3C(=O)CCC3=O)nc2N1 (stereo unspecified)	·	52.0*	13.0	3.4	·
CC(=O)c1nc(N2C(=O)CC(Cc3cc(C)cc(C)c3)C2=O)sc1C (stereo unspecified)	·	26.0	·	·	·
CC(=O)C1=C(O)C(=O)N(Cc2ccco2)C1c1ccccc1 (stereo unspecified)	·	33.5*	·	1.5	·
CCOC(=O)Cc1nn2c(=O)cc(C)nc2s1	5.2	45.8*	-4.9	1.4	-8.9
CCCCc1c(O)nc(SCC(=O)Nc2ccc3c(c2)CCC3)[nH]c1=O	·	49.0*	·	-2.1	·
Cc1cc(OCc2ccc(F)cc2)nc(-c2ccccc2O)n1	3.0	32.5*	-18.3	-2.2	-1.3
O=C(CCSc1ccc(Cl)cc1)c1cccs1	-4.0	35.4*	-1.4	·	2.0
COc1cc2[nH]c(=O)n(CCC(=O)NC3CCCC3)c(=O)c2cc1OC	·	8.9	·	-1.3	·
c1ccc2c(-n3cccn3)cccc2c1	18.6	38.8*	-10.5	-0.1	-16.2
O=C(Cc1cccs1)N/N=C/C(Br)=C/c1ccccc1	-23.0	48.3*	-2.0	·	24.4
